Results on 5 molecules are retold here after paper PMC11062922 (Nature Chemical Biology, 2023).

Read-outs that look alike come from different tables or passages of the source.

Common to all, as to design: species or system human, MV4-11 + K-562 + COLO205 + SK-N-BE2 + OVCAR-8
Experiment [1] relates to AURKB. The settings on record: read-out: apparent Kd, compound concentrations: 100 nM and 1000 nM (sheet 'Samples'), n = 1.
The test system of experiment [2] is DDR1. Particulars: read-out: apparent Kd; compound concentrations: 100 nM and 1000 nM (sheet 'Samples'), CATDS: 9.2997876438350002E-2; n = 1.
Experiment [3] deals with FLT4. Particulars: read-out: apparent Kd; compound concentrations: 100 nM and 1000 nM (sheet 'Samples'), CATDS: 0.48274666395287902; n = 1.
For experiment [4], the system named is GALK1. The settings on record: read-out: apparent Kd; compound concentrations: 100 nM and 1000 nM (sheet 'Samples'), CATDS: 7.3268745996591306E-2; n = 1.
Experiment [5] deals with LIMK1. Particulars: read-out: apparent Kd; compound concentrations: 100 nM and 1000 nM (sheet 'Samples'), CATDS: 8.69066115858768E-2; n = 1.
For experiment [6], the system named is MAP4K5. Particulars: read-out: apparent Kd; compound concentrations: 100 nM and 1000 nM (sheet 'Samples'), CATDS: 6.8685970274903196E-2; n = 1.
For experiment [7], the system named is NLK. The settings on record: read-out: apparent Kd; compound concentrations: 100 nM and 1000 nM (sheet 'Samples'), CATDS: 6.8663594256603303E-2; n = 1.
In experiment [8] the test system is PIK3CD. Particulars: read-out: apparent Kd; compound concentrations: 100 nM and 1000 nM (sheet 'Samples'), CATDS: 0.18116624440708201; n = 1.
Experiment [9] has as its system RET. Particulars: read-out: apparent Kd; compound concentrations: 100 nM and 1000 nM (sheet 'Samples'), CATDS: 0.101759373704586; n = 1.
Experiment [10] relates to RIPK2. Particulars: read-out: apparent Kd; compound concentrations: 100 nM and 1000 nM (sheet 'Samples'), CATDS: 0.16558982732925701; n = 1.
The subject of experiment [11] is BUB1. The settings on record: read-out: apparent Kd; compound concentrations:100 nM and 1000 nM (sheet 'Samples'); n = 1.
Experiment [12] relates to CDC42BPA. The settings on record: read-out: apparent Kd; compound concentrations:100 nM and 1000 nM (sheet 'Samples'); n = 1.
Experiment [13] has as its system CDC42BPB. The settings on record: read-out: apparent Kd; compound concentrations:100 nM and 1000 nM (sheet 'Samples'); n = 1.
The subject of experiment [14] is CDC42BPG. The settings on record: read-out: apparent Kd; compound concentrations:100 nM and 1000 nM (sheet 'Samples'); n = 1.
Experiment [15] deals with CDC7. The settings on record: read-out: apparent Kd; compound concentrations:100 nM and 1000 nM (sheet 'Samples'); n = 1.
The test system of experiment [16] is LATS1. Particulars: read-out: apparent Kd; compound concentrations:100 nM and 1000 nM (sheet 'Samples'); n = 1.
In experiment [17] the test system is MELK. Particulars: read-out: apparent Kd; compound concentrations:100 nM and 1000 nM (sheet 'Samples'); n = 1.
For experiment [18], the system named is PIM1. The settings on record: read-out: apparent Kd; compound concentrations:100 nM and 1000 nM (sheet 'Samples'); n = 1.
Experiment [19] concerns PKN1. Particulars: read-out: apparent Kd; compound concentrations:100 nM and 1000 nM (sheet 'Samples'); n = 1.
The subject of experiment [20] is PKN2. Particulars: read-out: apparent Kd; compound concentrations:100 nM and 1000 nM (sheet 'Samples'); n = 1.
For experiment [21], the system named is PRKCA. Particulars: read-out: apparent Kd; compound concentrations:100 nM and 1000 nM (sheet 'Samples'); n = 1.
In experiment [22] the test system is PRKCB. The settings on record: read-out: apparent Kd; compound concentrations:100 nM and 1000 nM (sheet 'Samples'); n = 1.
Experiment [23] has as its system PRKCD. The settings on record: read-out: apparent Kd; compound concentrations:100 nM and 1000 nM (sheet 'Samples'); n = 1.
Experiment [24] deals with PRKCI. Particulars: read-out: apparent Kd; compound concentrations:100 nM and 1000 nM (sheet 'Samples'); n = 1.
In experiment [25] the test system is PRKG1. The settings on record: read-out: apparent Kd; compound concentrations:100 nM and 1000 nM (sheet 'Samples'); n = 1.
Experiment [26] has as its system PRKX. The settings on record: read-out: apparent Kd; compound concentrations:100 nM and 1000 nM (sheet 'Samples'); n = 1.
Experiment [27] concerns ROCK2. Particulars: read-out: apparent Kd; compound concentrations:100 nM and 1000 nM (sheet 'Samples'); n = 1.
In experiment [28] the test system is RPS6KA4. Particulars: read-out: apparent Kd; compound concentrations:100 nM and 1000 nM (sheet 'Samples'); n = 1.
For experiment [29], the system named is RPS6KA5. The settings on record: read-out: apparent Kd; compound concentrations:100 nM and 1000 nM (sheet 'Samples'); n = 1.
Experiment [30] deals with RPS6KB1. The settings on record: read-out: apparent Kd; compound concentrations:100 nM and 1000 nM (sheet 'Samples'); n = 1.
Experiment [31] concerns BMP2K. The settings on record: read-out: apparent Kd; compound concentrations: 100 nM and 1000 nM (sheet 'Samples'), CATDS: 0.25599665936716798; n = 1.
The test system of experiment [32] is FN3KRP. The settings on record: read-out: apparent Kd; compound concentrations: 100 nM and 1000 nM (sheet 'Samples'), CATDS: 0.244187637168161; n = 1.
Experiment [33] deals with MAP3K5. The settings on record: read-out: apparent Kd; compound concentrations: 100 nM and 1000 nM (sheet 'Samples'), CATDS: 0.21983206185326901; n = 1.
The test system of experiment [34] is PDXK. Particulars: read-out: apparent Kd; compound concentrations: 100 nM and 1000 nM (sheet 'Samples'), CATDS: 0.28989199258806803; n = 1.
Experiment [35] deals with BMPR2. The settings on record: read-out: apparent Kd; compound concentrations:100 nM and 1000 nM (sheet 'Samples'); n = 1.
Experiment [36] deals with CDC42. The settings on record: read-out: apparent Kd; compound concentrations:100 nM and 1000 nM (sheet 'Samples'); n = 1.
In experiment [37] the test system is CLK4. The settings on record: read-out: apparent Kd; compound concentrations:100 nM and 1000 nM (sheet 'Samples'); n = 1.

For `Cc1c2ccc(N(C)c3ccnc(Nc4cccc(S(N)(=O)=O)c4)n3)cc2nn1Cc1ccccc1.Cc1c2ccc(N(C)c3ccnc(Nc4cccc(S(N)(=O)=O)c4)n3)cc2nn1Cc1ccccc1.Cl.Cl` [GW787226A], the potency estimated from few doses in experiment [1] (CATDS: 8.6866554765288095E-2) was 941 nM; in [2], 776 nM; in [3], 35.3 nM; in [4], 1650 nM; in [5], 940 nM; in [6], 2130 nM. Also, the potency estimated from few doses in [7] is 2130 nM; in [8] it was 176 nM; in experiment [9], 612 nM; in experiment [10], 209 nM.

For `Cn1ccc2ncnc(Oc3ccc(Nc4nc5ccccc5[nH]4)cc3)c21` [TPKI-72], the potency estimated from few doses in [1] (CATDS: 1) was 617 nM.

With `CCn1c(-c2nonc2N)nc2cncc(C(=O)N3CCNCC3)c21.Cl` [SB-759335-B], the potency estimated from few doses in experiment [11] is 543 nM; in experiment [12], 1080 nM; in experiment [13], 1640 nM; in experiment [14], 2060 nM; in experiment [15] it was 2080 nM; in [16], 1940 nM. Also, the potency estimated from few doses was 1040 nM in [17]; 501 nM in experiment [18]; 813 nM in [19]; 119 nM in [20]; 1900 nM in experiment [21]; 1510 nM in experiment [22]. Besides, the potency estimated from few doses in experiment [23] is 1200 nM; in [24], 2020 nM; in [25] it was 135 nM; in experiment [26] it was 750 nM; in [27] it was 24.7 nM; in experiment [28], 723 nM. Also, the potency estimated from few doses was 142 nM in [29] and 115 nM in experiment [30].

With `c1ccc(-c2ccnc3[nH]ccc23)cc1` [SB-693578], the potency estimated from few doses was 1680 nM in [31], 1850 nM in [32], 2330 nM in [33] and 1330 nM in [34].

Take `O=C1Nc2ccc(C(=O)c3ccco3)cc2C1=Cc1cc(Cl)c(O)c(Cl)c1` [GW406108X]: the results for the potency estimated from few doses in experiment [35], in experiment [36] and in experiment [37] were 15.8 nM, 93.8 nM and 85.5 nM, respectively.
